According to PubChem BioAssay AID1645855 (Buhrlage Lab, Dana-Farber Cancer Institute and Novartis …, 2021):
Among all 47,000 compounds or so, about 3,100 (6.6%) were called active. For the sample, actives were picked, then their nearest neighbours and some compounds at random. A number with no mark means an inactive call. Rule as the data show it: active = inhibition above about 30%; inactive = the rest.

Target: Ubiquitin carboxyl-terminal hydrolase 17-like protein 5 (Homo sapiens) (UniProt A8MUK1)
Test: inhibitors of human USP17 deubiquitinase (AID 1645855)
Conditions: purified USP17, Ub-rhodamine cleavage fluorescence, 3 h; at 50 µM; active compounds read high

Ubiquitin carboxyl-terminal hydrolase 17-like protein 5 (Homo sapiens), sequence (A8MUK1 whole entry, looked up): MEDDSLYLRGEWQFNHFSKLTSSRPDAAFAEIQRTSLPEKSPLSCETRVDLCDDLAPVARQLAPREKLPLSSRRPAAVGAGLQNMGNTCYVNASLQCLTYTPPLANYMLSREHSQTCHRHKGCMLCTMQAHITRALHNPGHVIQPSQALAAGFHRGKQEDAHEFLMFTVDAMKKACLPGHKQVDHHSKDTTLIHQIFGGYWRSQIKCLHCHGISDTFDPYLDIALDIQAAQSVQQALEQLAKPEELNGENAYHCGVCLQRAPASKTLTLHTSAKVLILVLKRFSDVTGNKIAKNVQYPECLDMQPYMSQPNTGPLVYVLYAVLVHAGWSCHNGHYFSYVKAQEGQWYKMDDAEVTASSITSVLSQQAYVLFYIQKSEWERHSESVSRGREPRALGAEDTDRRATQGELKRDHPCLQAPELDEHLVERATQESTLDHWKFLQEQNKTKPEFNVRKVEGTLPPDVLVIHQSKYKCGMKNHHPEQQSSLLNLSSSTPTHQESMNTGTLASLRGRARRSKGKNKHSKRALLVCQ

Structure (SMILES) | inhibition
CC(C)Cc1nc2sc3c(NCc4ccco4)ncnc3c2c2c1CCC2 | 43.3% (active)
COc1ccc(NS(=O)(=O)c2cc(NC(=O)CC(=O)c3ccc([N+](=O)[O-])cc3)ccc2C)cc1 | 39.9% (active)
O=C(Cc1c[nH]c2ccccc12)N1CCc2cc(-c3ccno3)ccc21 | -26.7%
O=C(NCc1ccccc1)c1nc[nH]c1C(=O)NCc1cccc(C(F)(F)F)c1 | -0.00262%
COc1ccc(CCNC(=O)CCCn2c(=O)c3ccccc3n(CC(=O)OCc3ccccc3)c2=O)cc1OC | 40.5% (active)
Cc1cc(=O)n(CC(=O)Nc2ccc(F)cc2C)c(N2CCCC2)n1 | 16.9%
Cc1ccc(-c2n[nH]c3c2CN(S(=O)(=O)C2CC2)CC3)cc1 | -2.42%
O=C(Nc1ccc(F)cc1F)c1cnn2c3c(cnc12)CCCCC3 | -3.64%
CNc1nc2c(c(=O)n1-c1ccccc1OC)CCN(C(=O)N1CCOCC1)C2 | -2.32%
COc1cc(Cl)c(NC(=O)c2cc(-c3ccccn3)n[nH]2)c(OC)c1 | 47.4% (active)
CC(=O)N1CCN(c2cc(N3CCCCC3)nc(C)n2)CC1 | -36.6%
O=C(CSc1ncnc2c1oc1ccccc12)NC1CCCC1 | 61.3% (active)
COc1cccc(CCNC(=O)Cc2cc(-c3ccc(C)cc3)on2)c1 | -2.69%
C=C1CCC2[C@](C)(CCC[C@]2(C)C(=O)OC)[C@H]1CCc1ccoc1CNCC(=O)O (some centres undefined) | 28%
COc1ccc(NS(=O)(=O)c2cc(NC(=O)COc3ccccc3F)ccc2OC)cc1 | 6.42%
CN(C)C(=O)C1CN(Cc2cccc(C#N)c2)Cc2ccnn2C1 (centres undefined) | -3.45%
CCC(C(=O)Nc1cc(=O)[nH]c2nc(CCc3ccccc3)nn12)c1ccccc1 (centres undefined) | 2.97%
CC(=O)O[C@H]1CC[C@]2(C)[C@H]3Cc4c(cc(-c5cccnc5)oc4=O)O[C@]3(C)CC[C@H]2C1(C)C | 1.11%
COc1ccc(-c2nc3c(c(=O)c4ccccc4n3C)c(=O)n2CCc2ccc(OC)c(OC)c2)cc1 | 7.74%
COc1cc(OC)cc(-c2nnc(NC(=O)c3ccc([N+](=O)[O-])o3)o2)c1 | 51.3% (active)
O=C(CN1C(=O)C2CCCC2=Nc2ccccc21)Nc1ccc(F)cc1F (centres undefined) | 59.2% (active)
COc1cccc([C@@H]2C[C@]3(C)NC(=O)CCCC[C@@H]3N2C(=O)c2cnn(C)c2)c1 | -8.06%
O=C(NC1CC1)c1nc(-c2ccc(-n3cccc3)cc2)no1 | 43.1% (active)

Structure (SMILES) | inhibition
Cc1noc(-c2ccc3nnc(CC(=O)Nc4ccc(C)c(F)c4)n3c2)n1 | -2.57%
COc1ccccc1Cc1cnc(C2CCCN(C(=O)c3ccnc(C)n3)C2)o1 (centres undefined) | -2.9%
CCN1CCN(C2=Nc3c(Cl)cc(Cl)c4cccc2c34)CC1 | -158%
N#Cc1ccccc1OCC(=O)Nc1ccc(-c2cn3ccsc3n2)cc1 | 46.9% (active)
O=C(NCCc1ccccc1)c1ccc2c(=O)n(Cc3ccco3)c(=O)n(Cc3cccc([N+](=O)[O-])c3)c2c1 | 53.8% (active)
Cc1ccc(C(=O)N2CCCC(c3nnc(-c4ccccc4)o3)C2)cc1F (centres undefined) | -2.67%
CN(CC(=O)Nc1ccc(F)cc1Cl)Cc1ccc2c(c1)OCO2 | -5.43%
CC(=O)Nc1nsc(N2CCC(C(=O)NCc3cccc(C)c3)CC2)n1 | -1.72%
CSc1cccc(NC(=O)COc2ccc(C(=O)c3ccccc3)cc2)c1 | 12.9%
COc1cc(C2CC(=O)c3cnc(N4CCc5ccccc5C4)nc3C2)cc(OC)c1OC (centres undefined) | 7.46%
Cc1ccc(CNC(=O)CCNc2cc(C)nc3nc(-c4cccnc4)nn23)cc1 | 6.35%
COc1cccc(N2CCN(C(=O)CCC3=NS(=O)(=O)c4ccc(C)cc4N3)CC2)c1 | -26.5%
O=C(CSc1cn[nH]n1)Nc1ccc(F)c(Cl)c1 | 0.831%
O=C(NCc1ccccc1)c1cc(-c2ccncc2)n[nH]1 | -3.2%
CCS(=O)(=O)n1nc(NCc2ccccc2)nc1NCc1ccccc1 | 1.97%
NC(=O)CN1C(=O)CO[C@H]2CN(Cc3ccc(F)c(F)c3)C[C@H]21 | -11.3%
CCC(Oc1ccccc1)C(=O)NCc1ccc2c(c1)OCO2 (centres undefined) | -0.19%
COc1ccccc1C(=O)Nc1cccc(Oc2ccccc2)c1 | 12.6%
CN1CC2(COc3ccccc31)CN(S(=O)(=O)c1ccc3c(c1)OCO3)CCO2 (centres undefined) | -2.79%
CCOC(=O)c1c(NC(=O)CNc2cc(C)ccc2C)sc(Cc2ccc3c(c2)OCO3)c1C | 5.67%
CC(=O)N1CC[C@H]2COC(=O)N(Cc3ccccc3)[C@@H]2C1 | 5.56%
COc1ccccc1NC(=O)C1=C(C)Nc2ncnn2C1c1ccc(C)o1 (centres undefined) | 0.179%
CC1(C(=O)NC2CCCC2)Cn2c(cc3ccccc32)C(=O)N1c1ccc(F)cc1 (centres undefined) | 62.5% (active)

Structure (SMILES) | inhibition
Cc1cccc(-c2nnc3ccc(N4CCC(C(=O)NC(C)Cc5ccco5)CC4)nn23)c1 (centres undefined) | 48.5% (active)
CNc1nc2c(c(=O)n1-c1ccccc1)CCN(S(C)(=O)=O)C2 | 4.69%
CC(=O)CSc1nnc(-c2ccccc2Br)o1 | 2.6%
O=C(CN1CCN(c2ccccc2)CC1)c1ccccc1 | -12.9%
COc1cc(NC(=O)c2noc3c2CCc2sccc2-3)cc(OC)c1 | 48.3% (active)
O=C(COC(=O)c1ccc(F)c(S(=O)(=O)N2CCOCC2)c1)NCc1ccc2c(c1)OCO2 | 16.1%
COc1ccccc1CNC(=O)c1c(O)c2cccnc2n(-c2ccccc2)c1=O | -4.34%
Cc1noc2nc(C3CC3)cc(C(=O)Nc3nc4ccccc4s3)c12 | -4.21%
Cc1ccc(S(=O)(=O)Nc2nc3ccccc3n3nnnc23)cc1 | -34.7%
Cc1nc(CCN2CCN(Cc3ccccc3)CCC2=O)no1 | 9.08%
Cc1sc(NC(=O)CS(=O)(=O)c2ccc(F)cc2)c(C(N)=O)c1C | -84%
COc1ccc(C)cc1NC(=O)Cn1c(=O)nc(N(C)c2ccccc2)c2ccccc21 | 14.1%
Cc1ccccc1NC(=O)CSc1nnc(C2CC2)n1Cc1ccccc1 | -1.39%
Cc1ccc(Nc2nc(O)c(CC(=O)Nc3ccc(C(C)C)cc3)s2)cc1C | 6.68%
Cc1nc(NCc2ccco2)nc2c1COCC21CCN(C(=O)C(C)(C)C)C1 (centres undefined) | -22.1%
CCCNC(=O)c1nn(-c2ccc(F)cc2)c2c1CCCCC2 | 3.82%
O=c1c2cnc(N3CCOCC3)nc2ccn1CCc1ccccc1 | 71.6% (active)
O=c1c2cnc(N3CCCCC3)nc2ccn1Cc1cccnc1 | -8.83%
Cc1noc(C)c1CN1C[C@H](OCc2ccccn2)[C@H]2OCCC[C@H]21 | -5.79%
CN1Cc2c(C(=O)NCC3CCCO3)ncn2-c2ccccc2S1(=O)=O (centres undefined) | -13.6%
COc1ccc(C(=O)O)cc1S(=O)(=O)Nc1ccc(-c2ccccc2)cc1 | -9.74%
COc1ccc2[nH]cc(CCNC(=O)Cc3csc(-c4cc(OC)c(OC)c(OC)c4)n3)c2c1 | 8.14%
Cc1oc(C2CCC2)nc1C(=O)NCCc1c[nH]c2ccccc12 | 7.03%

Structure (SMILES) | inhibition
CC(=O)Nc1cccnc1-c1ccc(C(=O)Nc2ccc(C)c(C)c2)cc1 | 6.52%
CCN1CCN(c2cc(C)c3cc(NC(=O)c4cccnc4)ccc3n2)CC1 | -9.13%
O=C(c1sc(N2CCCCC2)nc1-c1ccccc1)c1c[nH]c2ccccc12 | -31.2%
O=C(CCc1nnc2ccc(N3CCCCC3)nn12)NCCC1=CCCCC1 | 1.2%
Cc1nc2c(c(C)c1CCC(=O)Nc1ccccc1F)c(=O)n(C)c(=O)n2C | -0.603%
CCOc1nc2cccnc2n(CC(=O)Nc2ccc(F)cc2F)c1=O | -5.53%
C[C@H](NC(=O)Cc1ccc(Cl)cc1)C(=O)N1CCC2(CC1)NCCc1[nH]cnc12 | 9.11%
Cc1cc(C)c2nc3c(cc2c1)CN(Cc1ccco1)C(=O)O3 | 51.9% (active)
COc1ccc(CCNc2ncnc3c2cnn3Cc2ccccc2)cc1OC | -18.7%
Cc1cc(C)nc(N(C(=O)C2CC2)c2ccc(OC(F)(F)F)cc2)n1 | 1.83%
Cn1c(CCN2CCCC2)nc2cc(NS(=O)(=O)c3ccccc3)ccc21 | 60.7% (active)
CC(C)C(=O)Oc1cn(CCCN2CCCC2=O)c2nc(C(C)C)n3c4ccccc4nc3c12 | -84.6%
Cc1cccc(N2CCN(C(=O)C3CCCN(S(=O)(=O)N4CCC5(CC4)OCCO5)C3)CC2)c1C (centres undefined) | 9.89%
Cc1ccc(Cc2nc(CC(=O)Nc3ccc(F)cc3F)n[nH]2)cc1 | 12.8%
Cc1ccc(Nc2nc(C(=O)NCCN3CCCCC3C)cc3occc23)cc1Cl (centres undefined) | -11.2%
Cc1nnc(-c2cn(CC(=O)NC3CCCCC3)c3ccccc23)o1 | 6.87%
COc1ccc(S(=O)(=O)N2CC(C(=O)NC3CCCCC3)C3(CCOCC3)C2)cc1 (centres undefined) | 0.196%
COc1ccc(-c2noc(CN(C3CCCCC3)S(=O)(=O)c3ccc(OC)cc3)n2)cc1 | 4.09%
CC(=O)O[C@H]1CC[C@@]2(C)C(CC[C@]3(C)C2CCC2[C@@]4(C)CC[C@H](C(C)(C)O)C4C[C@H](O)[C@]23C)C1(C)C (some centres undefined) | 0.105%
C[C@@H]1O[C@@H](OC2[C@H](Oc3cc(O)c4c(c3)OC(c3ccc(O)cc3)CC4=O)O[C@H](CO)[C@@H](O)[C@@H]2O)[C@H](O)[C@H](O)[C@H]1O (some centres undefined) | 0.6%
